Drawing on PubChem BioAssay AID463173 (ICCB-Longwood Screening Facility, Harvard Medical School, 2010), this text covers survival for 62 molecules.

Hit rate of the full screen: of about 52,000 compounds, about 4,300 (8.3%) were called active. For the sample, actives were picked, then their nearest neighbours and some compounds at random. A number with no mark means an inactive call. No stated cut-off is given here; in the data, active means survival mostly below about 52% (no sharp cut-off); inactive means mostly above about 56%.

This assay concerns DeltatarO mutant. Nature of the assay: S. aureus survival, RN4220 and DeltatarO strains – OD600, teichoic acid synthesis inhibitors, primary screen (AID 463173). The conditions noted are these: S. aureus RN4220 wild type/DeltatarO growth, OD600, 18 h, hits give low values, screened at 18.75 µg/mL (by protocol).
For `c1ccc2c(c1)[nH]c1nc(NN=C3CCC(=NNc4nnc5c(n4)[nH]c4ccccc45)CC3)nnc12`, the survival was 93%.

As for `Cc1cc(NC(=O)c2cccs2)cc(-c2nc3cc(Cl)ccc3o2)c1O`, the survival was 79%.

Consider `CCOC(=O)c1c(S(=O)(=O)NCC(=O)Nc2ccc(C)c(N(C)C)c2)c(C)n(C)c1C`, for which the survival was 79%.

With `COc1cc(OC)c(N(C)C(=O)c2sc3nc4n(c(=O)c3c2C)CCCC4)cc1Cl`, the survival was 53%.

On to `O=C(Nc1ccccn1)NC12CC3CC(CC(C3)C1)C2`, for which the survival was 106%.

In the case of `Cc1cccc(N2CCN(C(=O)Cn3ncc4c3-c3cc(C)ccc3OC4)CC2C)c1` (configuration not stated), the survival is 47% (active).

As for `CCOC(=O)C1CCN(C(=O)Cn2c(=O)oc3cc(S(=O)(=O)N4CCC(C)CC4)ccc32)CC1`, the survival was 133%.

As for `O=C(CN1N=C(c2ccc(Cl)cc2)CCC1=O)NCCc1ccc(Cl)cc1`, the survival is 94%.

Consider `CCc1ccccc1NC(=O)Cn1cc(C(=O)c2ccncc2)c(=O)c2cc(C)ccc21`, for which the survival was 83%.

For `Cn1cc(S(=O)(=O)c2cccc(Cl)c2)c(=O)c2cc(F)c(N3CCN(c4ccc(F)cc4)CC3)cc21`, the survival is 70%.

Consider `CCN(CC)c1ccc(NC(=O)C(Cc2ccccc2)NS(=O)(=O)c2ccc(Br)s2)c(C)c1` (configuration not stated), for which the survival is 117%.

Take `COc1ccc(NC(=O)C2=C(C)Nc3nc(SCc4ccccc4)nn3C2c2cc(OC)ccc2OC)cc1` (configuration not stated): the survival was 78%.

With `O=C(COCc1cc(-c2ccco2)on1)Nc1ccc(OC(F)(F)F)cc1`, the survival is 92%.

Regarding `CCc1ccc(C(=O)COC(=O)C(Cc2c[nH]c3ccccc23)NC(=O)c2ccc(Br)cc2)cc1` (configuration not stated), the survival was 142%.

Consider `CCC(O)c1nc2ccccc2n1Cc1cc(C)ccc1C` (configuration not stated), for which the survival was 86%.

As for `Cc1cccc(NC(=O)Cn2c(C(F)(F)F)nc3ccccc32)c1C`, the survival is 31% (active).

On to `Cc1nnc(NC(=O)c2nc(SC(C)C)ncc2Cl)s1`, for which the survival is 72%.

`CCc1ccccc1NC(=O)C(C)n1nc(-c2ccc(C)c(C)c2)ccc1=O` (configuration not stated): the survival is 54%.

Regarding `Clc1ccccc1CNc1nc2ccccc2c2nc(-c3ccccc3)nn12`, the survival is 108%.

`CCc1ccc(NC(=O)Cn2ccn(-c3ccc(C)c(C)c3)c(=O)c2=O)cc1`: the survival was 104%.

With `Cc1nn2c(=O)cc(COC(=O)c3ccc(NC(=O)COc4ccc(C)c(C)c4)cc3)nc2s1`, the survival is 116%.

Consider `CC(=O)c1ccc(NC(=O)CCc2c(C)nn(-c3ccc4nncn4n3)c2C)cc1`, for which the survival is 91%.

For `CCn1ccc2cc(S(=O)(=O)N3CCCN(C(=O)Nc4cccc(SC)c4)CC3)ccc21`, the survival is 47% (active).

For `CC(C)NC(=O)CSc1nnc(Cc2ccccc2)n1C`, the survival is 83%.

As for `Cc1ccc(-c2nn(CO)c(=S)o2)cc1`, the survival was 48% (active).

As to `CN(C)S(=O)(=O)c1ccc(C(=O)Nc2c(C(=O)Nc3ccc(F)cc3)oc3ccccc23)cc1`, the survival is 73%.

Consider `COc1ccccc1CNC(=O)C1CCN(S(=O)(=O)c2c(C)noc2/C=C/c2c(C)cc(C)cc2C)CC1`, for which the survival is 79%.

In the case of `Cc1ccc(-n2nnnc2CNC(=O)c2cc(C(F)(F)F)cc(C(F)(F)F)c2)cc1C`, the survival is 0% (active).

For the molecule `Cc1cc(C)c2c(=O)c3c(oc2c1)C(=O)N(CCCOC(C)C)C3c1ccccc1F` (configuration not stated), the survival is 67%.

`COc1ccc(CN(Cc2ccco2)c2cnc(S(C)(=O)=O)nc2C(=O)Nc2ccc(C)cc2C)cc1`: the survival is 48%.

Take `COc1ccccc1CN1C(=O)C(=O)c2cccc(C)c21`: the survival is 103%.

With `Cc1ccc(S(=O)(=O)N(CC(=O)Nc2cccnc2)c2cc(Cl)ccc2C)cc1`, the survival is 78%.

Take `Cc1ccc(C)c(N2CCN(S(=O)(=O)c3ccc4c(c3)CC(=O)N4C)CC2)c1`: the survival is 125%.

In the case of `Cc1ccc(NC(=O)/C=C/c2ccccc2Cl)cc1Cl`, the survival was 67%.

For `COc1ccc(-c2noc(N3CCN(c4cccc(C)c4C)CC3)n2)cc1OC`, the survival was 94%.

For the molecule `Cc1cn2c(=O)c(S(=O)(=O)NCc3ccc(F)cc3)c(C)nc2s1`, the survival was 88%.

For the molecule `Cc1cccc(CNC(=O)c2sc3ncnc(N(C)C4CCCCC4)c3c2C)c1`, the survival was 46% (active).

Regarding `COc1ccc(CCNC(=O)CCc2cn(Cc3ccc(C)cc3)c3ccccc23)c(OC)c1OC`, the survival was 52%.

`COc1ccc(-c2cc(C(F)(F)F)nc(SCC(=O)Nc3ccc(C(C)=O)cc3)n2)cc1`: the survival is 59%.

As to `CCOCCCn1c(SCC(=O)NCc2ccccc2)nc2c(sc3ccccc32)c1=O`, the survival is -5% (active).

For the molecule `COc1cccc(CNc2nc3ccccc3c3nc(-c4cccc(C)c4)nn23)c1`, the survival is 31% (active).

Turning to `CCc1ccccc1NC(=O)Cn1ccn(-c2cc(C)cc(C)c2)c(=O)c1=O`, the survival was 67%.

Regarding `CC1=C(C(=O)Nc2ccc(Cl)cc2)C(CC(C)C)n2nc(SCc3ccccc3C)nc2N1` (configuration not stated), the survival was 127%.

With `c1ccc2c(c1)[nH]c1c(N3CCOCC3)ncnc12`, the survival was 68%.

For the molecule `O=C(Nc1cc(C(F)(F)F)ccc1Cl)c1cnn(-c2ccccc2)c1-n1cccc1`, the survival was 0% (active).

On to `O=C(COCc1cc(-c2cccs2)on1)N1CCN(c2cccc(Cl)c2)CC1`, for which the survival was 37% (active).

`CN1CCN(C(c2cccc(Br)c2)c2sc3nc(-c4ccco4)nn3c2O)CC1` (configuration not stated): the survival was 70%.

Turning to `Cc1ccc(C)c(Cn2c(=O)n(-c3ccc(F)cc3)c(=O)c3sc4ccccc4c32)c1`, the survival is 95%.

Consider `O=C(Nc1nc2n(n1)C(c1ccc(F)cc1)C=C(c1ccc(Cl)cc1)N2)c1ccco1` (configuration not stated), for which the survival is 16% (active).

`CCCSCCCNC(=O)c1cc2n(n1)CCCN(Cc1ccc(C)cc1)C2=O`: the survival was 89%.

Regarding `Cn1c(NCc2ccccc2F)nc2ccccc21`, the survival is 93%.

For `CC(=O)N1CCCc2cc(S(=O)(=O)NCc3ccccc3Cl)ccc21`, the survival is 112%.

As for `CCCCSc1nc(-c2ccc(OC)cc2)ccc1C#N`, the survival was 52%.

On to `CN(C)N=Nc1ccc(S(N)(=O)=O)cc1`, for which the survival was 92%.

For `CCc1ccccc1N1C(=O)CC(N2CCc3ccccc32)C1=O` (configuration not stated), the survival was 102%.

Regarding `COc1ccc(-c2noc(N(c3nc(-c4ccc(OC)c(OC)c4)no3)c3ccccc3OC)n2)cc1OC`, the survival is 115%.

Consider `O=S(=O)(c1ccc(Cl)cc1)c1nc(-c2cccs2)oc1SCc1ccc(F)cc1`, for which the survival was 67%.

In the case of `CCCc1nc2ccccc2n1CC(O)COc1ccccc1` (configuration not stated), the survival is 69%.

As to `CCc1ccccc1NC(=O)C1CCN(C(=O)N2CC(C)Oc3ccc(Cl)cc32)CC1` (configuration not stated), the survival is 55% (active).

Regarding `CCOc1ccc(-n2c(SCC(=O)NC3CCCCC3)nc3c([nH]c4ccccc43)c2=O)cc1`, the survival was 92%.

As for `CC(C)CNCC(=O)N(C1CCCCC1)C1CCCCC1`, the survival is 116%.

For `CC(C)Oc1ccc(C(=O)Nc2nonc2-c2ccc(OC(C)C)cc2)cc1`, the survival was 75%.
